Screening data as filed in PubChem.
A selection: hits, their analogues and other compounds. The true share with any hit is near 16%.
DT40 TDP1 CPT = qHTS for Inhibitors of human tyrosyl-DNA phosphodiesterase 1 (TDP1): qHTS in cells in presence of CPT. chicken DT40 Tdp1-/-;hTDP1 cells + 20 nM CPT, ATP luminescence, 48 h. AID 686979, 2013. actives 12% (n = 420,000). Potency, µM (titrated, usually from 46.2 µM), inactives show top-dose activity change, negative = growth inhibition, hits mostly inhibitors; further: potency means the concentration at half of the fitted maximal effect; on the % scale 0 is the no-effect control and ±100 the full control effect; nearly all actives have a fitted effect of over 55% in size
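Chicken DT40 Tdp1-/- cells complemented with human TDP1, 400 cells/well, exposed to compounds plus 20 nM camptothecin for at least 48 h at 37 C; viability read as ATP content by CellTiter-Glo luminescence.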
TDP1 block = qHTS Assay for Inhibitors of Tyrosyl-DNA Phosphodiesterase (TDP1) | recombinant TDP1, AlphaScreen DNA substrate cleavage | actives 0.28% (n = 350,000) | Potency, µM (doses to about 130 µM), without a hit: at the highest dose activity change, negative = inhibition, most hits filed as inhibitors | Tyrosyl-DNA phosphodiesterase 1 (Homo sapiens), Q9NUW8; further: potency means the concentration at half of the fitted maximal effect; on the % scale 0 is the no-effect control and ±100 the full control effect; nearly all actives have a fitted effect of over 40% in size
Target sequence (Q9NUW8 whole entry, looked up): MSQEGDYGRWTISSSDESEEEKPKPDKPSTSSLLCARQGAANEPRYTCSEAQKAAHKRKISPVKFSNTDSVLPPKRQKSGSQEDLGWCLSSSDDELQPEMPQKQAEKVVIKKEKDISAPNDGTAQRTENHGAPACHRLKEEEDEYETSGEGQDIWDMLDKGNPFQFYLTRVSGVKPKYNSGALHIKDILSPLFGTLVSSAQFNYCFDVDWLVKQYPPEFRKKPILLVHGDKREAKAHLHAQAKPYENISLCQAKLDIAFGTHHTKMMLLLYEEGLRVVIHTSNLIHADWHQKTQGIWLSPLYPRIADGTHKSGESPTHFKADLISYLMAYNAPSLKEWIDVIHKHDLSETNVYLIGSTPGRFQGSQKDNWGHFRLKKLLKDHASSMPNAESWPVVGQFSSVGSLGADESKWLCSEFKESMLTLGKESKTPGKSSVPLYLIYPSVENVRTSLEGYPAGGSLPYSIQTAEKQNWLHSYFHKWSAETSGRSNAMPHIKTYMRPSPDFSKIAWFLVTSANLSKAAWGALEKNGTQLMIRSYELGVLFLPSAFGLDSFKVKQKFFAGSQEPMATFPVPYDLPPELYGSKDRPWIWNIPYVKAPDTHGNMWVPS
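Enzyme-compound mixtures sat 15 min at room temperature, followed by a 5 min reaction with 15 nM final substrate and 10 min with AlphaScreen beads. Recombinant human Tdp1 was used at 1 nM final.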
miR-21 act = qHTS Assay for Modulators of miRNAs and/orActivators of miR-21; Potency, µM (highest dose often 38.3 µM), inactives show at the top dose activity change, positive = activation, usual class: activators; 340,000 tested, under 10 active; HeLa miR-21 FLuc reporter, luciferase, 48 h;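 further: % of control where 0% means no effect; miR-21 action dims this reporter so a rising signal means less miR-21 action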
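Compounds were titrated across several concentrations (up to approximately 40 uM) and incubated 48 hours with HeLa miR-21-FLuc reporter cells (miR-21 target sequence downstream of FLuc, endogenous miR-21). Readout was firefly luciferase luminescence after lytic detection reagent.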
uPA surface inh = qHTS for Inhibitors of Cell Surface uPA Generation; actives 0.31% (n = 330,000); cell surface uPA generation assay, qHTS; Potency, µM (series often up to 38.3 µM), inactives show at the top dose activity change, negative = inhibition, hits mostly inhibitors; active means well fitted inhibition curve with a large enough effect; inconclusive means small, poorly fitted or top-dose-only effect; inactive means no such curve, though single readings can be large or run the other way; tested in mouse RAW 264.7 cells; further: potency means the concentration at half of the fitted maximal effect; on the % scale 0 is the no-effect control and ±100 the full control effect; nearly all actives have a fitted effect of over 55% in size
TDP1 cell noCPT = qHTS for Inhibitors of human tyrosyl-DNA phosphodiesterase 1 (TDP1): qHTS in cells in absence of CPT | Potency, µM (highest dose often 46.2 µM), for the others: top-dose activity change, negative = growth inhibition, hits mostly inhibitors | DT40 Tdp1-/- hTDP1 cells, no CPT, ATP luminescence, 48 h | actives 15% (n = 420,000); further: potency means the concentration at half of the fitted maximal effect; on the % scale 0 is the no-effect control and ±100 the full control effect; nearly all actives have a fitted effect of over 55% in size
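Stably hTDP1-transfected Tdp1-null chicken DT40 cells were treated with library compounds minus camptothecin and grown for at least 48 hr at 37 °C, after which cellular ATP was quantified by luminescence.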
Starred values were filed as active, the others as inactive; ? = inconclusive; / = no result shown; [ ] = another dose, or the depositor's remark. Unless noted, the call rests on the fitted dose curve; in most records, active means well fitted curve in the direction sought with a large enough effect; inconclusive means small, poorly fitted or top-dose-only effect, or another doubt; inactive means no such curve, though single readings can be large; an effect the other way counts as inactive or inconclusive.

SMILES	DT40 TDP1 CPT	TDP1 block	miR-21 act	uPA surface inh	TDP1 cell noCPT
CCCC[C@]12Cc3cc(OC)c(OC)cc3C(O1)c1c(cc(-c3ccccc3)oc1=O)O2	/	/	1%[7.66 µM]	/	/
COc1cc(C(CCN2CCN(c3ccccc3)CC2)c2c(OC)cc(OC)c3c(C)cc(=O)oc23)cc(OC)c1OC (stereo not given)	16µM*	21%	7%	?	16µM*
C/C(=N\NC(=O)c1ccc(-c2ccccc2)cc1)C1C(=O)c2ccccc2C1=O	21µM*	0%	23%	13%	21µM*
Cc1ccc(CC(NC(=O)c2ccccc2)C(=O)NC(CC(C)C)C(=O)O)cc1 (stereo not given)	5%	-7%	1%	-3%	-12%
O=C(N/N=C/c1ccccc1OCc1ccccc1)c1cccnc1	?	8%	-11%	?	29µM*
COC(=O)c1ccccc1NC(=O)Cn1c(=O)n(-c2ccc(C)cc2)c(=O)c2ccccc21	0.82µM*	-2%	19%	/	0.92µM*
COC(=O)c1ccc(OCCOc2ccccc2)cc1	-1%	0%	-47%	12%	-11%
CCOC(=O)C(C)Sc1nnc2ccc3ccccc3n12 (stereo not given)	-1%	3%	-37%	/	?
Cc1ccc(NC(=O)CN(C)CCOc2ccccc2)c([N+](=O)[O-])c1	?	-8%[0.0935 µM]	-12%	-5%	-16%
Cc1cc(C)cc(-n2c(C)cc(C(=S)N3CCOCC3)c2C)c1	?	-3%	-2%	8%	12µM*
Cn1c(C(c2cc3ccccc3n2C)c2cc3ccccc3n2C)cc2ccccc21	5.6µM*	/	/	/	3.5µM*
CC1(C)CC(=O)C2=C(C1)OC(N)=C(C#N)C2c1cccc(OC(=O)c2ccco2)c1 (stereo not given)	-4%	3%	1%	-5%	-13%
CC1(C)C(CSc2nc3ccccc3[nH]2)C1(Cl)Cl (stereo not given)	23µM*	-3%	-30%	7%	?
COc1ccc(CNC(=O)c2cccc3c(-c4ccc(F)c(F)c4)coc23)cc1OC	21µM*	/	/	/	12µM*
O=C(Sc1nnc(-c2ccccc2)o1)N1c2ccccc2Sc2ccccc21	21µM*	15%[56.1 µM]	-7%	?	18µM*
Cc1c(C)[n+](=O)c(-c2ccco2)c(C)n1[O-]	3%	3%	0%	/	9%
COc1cc(OC)nc(Nc2nc(C(N)CCc3ccccc3)cs2)n1 (stereo not given)	26µM*	/	/	/	?
CC(C)c1nnc(NC(=O)C2CCCN(C(=O)Nc3ccc(F)cc3)C2)s1 (stereo not given)	-6%	/	2%	-2%	-7%
Cc1sc(-n2c(C)cc(/C=N/n3cnnc3)c2C)c(C#N)c1C	16µM*	5%	0%	4%	21µM*
O=C(CS(=O)c1ccc(C(F)(F)F)cc1[N+](=O)[O-])Oc1ccc(Cl)cc1 (stereo not given)	9.2µM*	6%	13%	-12%	12µM*
c1cnc2ccc(C(c3nnnn3C3CCCCC3)N3CCCCC3)cc2c1 (stereo not given)	-27%	2%	-31%	6%	?
CN1CCN(c2nc3cc(C(F)(F)F)ccc3n3cccc23)CC1	?	8%[56.1 µM]	/	-12%	21µM*
O=C(Nc1ccc2nc(-c3ccco3)[nH]c2c1)c1cccs1	21µM*	2%	-39%	-10%	?
Cc1ccc(Cc2c(-c3cccc(Br)c3)nc3c(C)cc(Br)cn23)cc1	-23%	/	/	/	?
COC(=O)c1ccc(=O)c2nc3/c(=C/O)c(O)cc(=O)c3[nH]c12	21µM*	?	7%	-28%	?
SMILES	DT40 TDP1 CPT	TDP1 block	miR-21 act	uPA surface inh	TDP1 cell noCPT
N#Cc1ccc(CSCC(=O)O)cc1	-17%	2%	-1%	10%	-4%
C=CCN1C(=O)/C(=C2/Sc3ccccc3N2CC)SC1=S	-23%	/	-6%	7%	-21%
Cc1cc(C)c2c(CCl)cc(=O)oc2c1	0.92µM*	0%	27%	5%	0.92µM*
O=C(Nc1cccnc1)c1ccc2nc(-c3ccccc3)c(-c3ccccc3)nc2c1	23µM*	3%	16%	4%	15µM*
Cc1ccc(Cc2c(-c3cccc(Cl)c3)nc3c(C)cc(Br)cn23)cc1	15µM*	/	/	/	21µM*
CC(C)OC(=O)c1c(NC(=O)c2cccc(C(F)(F)F)c2)sc2c1CCCC2	-3%	-7%[12.3 µM]	-2%	/	-24%
O=C(c1nnsc1S(=O)c1ccc(Cl)cc1)N1CCOCC1 (stereo not given)	0.46µM*	5%	?	-15%	0.82µM*
C[C@H](NC(=O)c1nc[nH]c1C(=O)NCc1ccc(CNC(=O)OC(C)(C)C)cc1)c1ccccc1	?	0%	/	?	?
O=C(NCc1ccccc1)C1Cc2c(-c3ccc4c(c3)OCO4)ccnc2O1 (stereo not given)	0.58µM*	/	/	/	0.73µM*
COC(=O)C(NC(C)=O)(Nc1nc(C)cs1)C(F)(F)F (stereo not given)	-16%	-2%	-1%	3%	2%
CC[n+]1c(/C=C/Nc2ccccc2)sc2ccccc21	5.8µM*	7%	7%	-11%	2.9µM*
COc1ccc2cc3c(N)nn(C(=O)Cc4c[nH]c5ccccc45)c3nc2c1	10µM*	/	?	?	4.1µM*
COc1ccccc1CNC(=O)c1c(N)n(CCCN2CCOCC2)c2nc3ccccc3nc12	?	-4%	17%	-11%	?
COCC1CCN(Cc2cn[nH]c2-c2cc3ccccc3o2)C1 (stereo not given)	-13%	4%	-12%	4%	-25%
CCN(C[C@H]1N[C@@](CC)(C(=O)OC)[C@H]2C(=O)N(Cc3ccccc3)C(=O)[C@@H]12)S(=O)(=O)c1ccc(OC(F)(F)F)cc1	?	-1%	/	-1%	16µM*
CC(C)Oc1cccc(C(=O)C2CCCN(Cc3cnc(N4CCOCC4)s3)C2)c1 (stereo not given)	-25%	1%	22%	2%	?
Nc1nn(-c2ccccc2)nc1C(=O)OCc1ccc(Cl)cc1	0%	-15%	3%	/	1%
CC(C)(C)c1ccc(C(=O)NC2CCN(Cc3ccccc3)CC2)cc1	?	/	7%	-19%	18µM*
COC(=O)c1ccc2c(=O)n(CCCCCC(=O)NCc3ccccc3)c(=O)[nH]c2c1	-18%	4%	10%	-5%	-18%
COC(=O)CSc1nc(N)c(NC(=O)c2ccc(OC)c(OC)c2)c(=O)[nH]1	13%	-4%	-6%	6%	0%
COC(=O)c1ccc(NC(=O)CSc2nc(=O)n3cccc(C)c3n2)cc1	18µM*	12%	/	-3%	?
Cc1ccc(C)c(NC(=S)c2nc3ccccc3s2)c1	26µM*	3%	-25%	-13%	?
COC(=O)C1=C(C)N(Cc2ccccc2)C(=O)N[C@@H]1c1ccccc1	/	1%	/	/	/
